Data: PubChem BioAssay (Tox21)
“And” between values parts separate entries of the source, which are not always exact repeats. Identical values can stand only once. Results filed as inconclusive are left out. Where a structure was tested more than once in an assay, its records may differ in their call. The source made the active and inactive calls. The call rests on the fitted dose curve; in most records, active means well fitted cell-killing curve with a large enough effect in the repeat runs; inconclusive means weak or mixed curves, or effect the other way; inactive means no such curve, though single readings can be large or run the other way. Starred links: 1 amine or outer side, 2 acyl side, 3 side chain; linkers in the order of their positions; H or OH if unused. Positions of bridges follow the written chain, without caps; N, C: chain ends. Non-standard residues stand in square brackets, D forms with d. Residues, ends and D or L forms follow the SMILES beside them. Chains are numbered I, II in the order given. Actinocin(9to1) = Cc1c2oc3c(C)ccc(C(=O)[*:1])c3nc-2c(C(=O)[*:2])c(N)c1=O; NMeV = CN[C@H](C(=O)O)C(C)C; Sar = CNCC(=O)O

Experiment: qHTS assay to identify small molecule agonists of the estrogen receptor alpha (ER-alpha) signaling pathway in the presence of an antagonist - cell viability counter screen (AID 1259386);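 further: cells exposed to compounds for 22 h at 37 °C before the viability read; nearly all actives have a fitted effect of over 30% in size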
Conditions: VM7Luc4E2 viability, CellTiter-Fluor fluorescence, 22 h; series mostly up to 92.4 µM; activity change, negative = cytotoxicity: at the top concentration
Source text: National Center for Advancing Translational Sciences [NCATS]
NIH Chemical Genomics Center [NCGC]
U.S. Environmental Protection Agency [EPA]
National Institutes of Environmental Health Sciences [NIEHS]
National Toxicology Program [NTP]
U.S. Food and Drug Administration [FDA]
Estrogen receptor (ER), a member of nuclear hormone receptor plays an important role in development, metabolic homeostasis and reproduction. Two subtypes of ER, ER-alpha and ER-beta, have similar expression patterns with some uniqueness in both types. Endocrine disrupting chemicals (EDCs) and their interactions with steroid hormone receptors like ER causes disruption of normal endocrine function. Therefore, it is important to understand the effect of environmental chemicals in ER signaling pathway. For identifying ER agonists, VM7Luc4E2 cell line has been used in the current assay.
VM7Luc4E2 cell line (provided by Denison MS, University of California) endogenously expresses full-length ER-alpha and is stably transfected with a plasmid containing four estrogen responsive elements (ERE) upstream of a luciferase reporter gene. This current screening for measuring luciferase reporter gene activity using VM7Luc4E2 cells against Tox21 10K library collection is a confirmation study on agonist mode screening in presence of ER-antagonist (ICI-182,780) at 10.0nM final concentration. The cytotoxicity of the compounds was tested in parallel by measuring the cell viability using CellTiter-Fluor assay system (Promega, Madison, WI) in the same wells.
Tox21 Assay Protocol Summary:
VM7Luc4E2 cells were cultured in phenol red free assay medium containing 10% charcoal stripped FBS for 5 days prior to the assay. The cells were dispensed at 4,000 cells in 4uL of assay medium per well into white wall/solid-bottom 1536-well plates (Corning Life Sciences, Corning, NY) using a Multidrop Combi (Thermo Fisher Scientific Inc., Waltham, MA) dispenser. After the assay plates were incubated at 37C and 5% CO2 for 24hr, 1uL of 10.0nM (final concentration) ICI-182,780 or assay buffer was added using two separate tips of Flying Reagent Dispenser (FRD, Aurora Discovery, San Diego, CA). Then 23nL of compounds dissolved in DMSO at 15 concentrations and positive controls or DMSO only was transferred to the assay plates by a Pintool station (Wako, San Diego, CA). The assay plates were incubated at 37C and 5% CO2 for 22hr. After 21hr incubation at 37C, 1uL/well CellTiter-Fluor reagent (Promega Corporation, Madison, WI) was added to each well using FRD and after 1hr incubation at 37C and 5% CO2, the fluorescence signal was measured on ViewLux plate reader (PerkinElmer, Shelton, CT).
On the % scale 0 is the no-effect control and ±100 the full control effect; potency means the concentration at half of the fitted maximal effect.

| SMILES | Potency | activity change, negative = cytotoxicity |
| --- | --- | --- |
| CN(C)c1ccc2nc3ccc(=[N+](C)C)cc-3sc2c1 | 33 µM (active) and 27.3 µM (active) and 15 µM (active) | – |
| O=C(O)c1cc(Cl)cc(Cl)c1 | – | 7.45% (inactive) |
| O=C(O)c1cn(-c2ccc(F)cc2)c2cc(N3CCNCC3)c(F)cc2c1=O | inactive | – |
| O | inactive | – |
| c1ccc2cc3c(ccc4ccccc43)cc2c1 | inactive | – |
| C[N+]1([O-])CCOCC1 | – | 2.87% (inactive) |
| CCC(C)(Oc1ccc(C2(c3ccc(OC(C)(CC)C(=O)O)cc3)CCCCC2)cc1)C(=O)O (stereo not given) | – | 0.0868% [at 42.5 µM] (inactive) |
| NCCO | inactive | – |
| c1cc(C(c2ccc(OCC3CO3)cc2)C(c2ccc(OCC3CO3)cc2)c2ccc(OCC3CO3)cc2)ccc1OCC1CO1 (stereo not given) | inactive | – |
| CCN(CC)CCOc1ccc(/C(=C(\Cl)c2ccccc2)c2ccccc2)cc1 | inactive | – |
| Oc1c(Cl)cc(Cl)c(Cl)c1Cc1c(O)c(Cl)cc(Cl)c1Cl | 13.3 µM (active) | – |
| O=C(O)c1cccc(C(=O)O)c1 | inactive | – |
| CCn1c2ccccc2c2cc(N)ccc21 | – | -14.8% (inactive) |
| COc1ccc(CCN2CCC(Nc3nc4ccccc4n3Cc3ccc(F)cc3)CC2)cc1 | 39.4 µM (active) and inactive | – |
| Cc1cccc(O)c1C | inactive | – |
| COc1nc(C)nc(Cl)c1NC1=NCCN1 | – | 1.89% [at 42.5 µM] (inactive) |
| CCCCCCCCCCCCCC[P+](CCCC)(CCCC)CCCC | 12.1 µM (active) and 17.2 µM (active) | – |
| Cc1c2oc3c(C)ccc(C(=O)N[C@@H]4C(=O)N[C@H](C(C)C)C(=O)N5CCC[C@H]5C(=O)N(C)CC(=O)N(C)[C@@H](C(C)C)C(=O)O[C@@H]4C)c3nc-2c(C(=O)N[C@@H]2C(=O)N[C@H](C(C)C)C(=O)N3CCC[C@H]3C(=O)N(C)CC(=O)N(C)[C@@H](C(C)C)C(=O)O[C@@H]2C)c(N)c1=O (I: T[dV]P[Sar][NMeV] / II: T[dV]P[Sar][NMeV]; ester I:1-I:C, II:1-II:C; linker I:N-II:N via Actinocin(9to1)) | 26.6 µM (active) and 10.6 µM (active) | – |
| CCC(C)(C)C(=O)O[C@H]1C[C@@H](C)C=C2C=C[C@H](C)[C@H](CC[C@@H]3C[C@@H](O)CC(=O)O3)[C@H]21 | inactive | – |
| OCCN1CCNCC1 | inactive | – |

| SMILES | Potency | activity change, negative = cytotoxicity |
| --- | --- | --- |
| CCN1CCCC1CNC(=O)c1cc(S(=O)(=O)CC)c(N)cc1OC (stereo not given) | – | 0.075% [at 42.5 µM] (inactive) |
| CC(C)(C)NC(=O)[C@@H]1CN(Cc2cccnc2)CCN1C[C@@H](O)C[C@@H](Cc1ccccc1)C(=O)N[C@H]1c2ccccc2C[C@H]1O | – | -9.01% [at 42.5 µM] (inactive) |
| Cc1ccnc2c1NC(=O)c1cccnc1N2C1CC1 | inactive | – |
| O=C1Nc2ccccc2C1(c1ccc(O)cc1)c1ccc(O)cc1 | 1.37 µM (active) and 944 nM (active) | – |
| CC(=O)C1=C(C)[C@@H]2C[C@@]3(C1)[C@H](C)CC[C@H]3C2(C)C | inactive | – |
| Cc1cccc([N+](=O)[O-])c1C(=O)O | – | 3.29% (inactive) |
| CCN(CC)c1ccc2c(C)cc(=O)oc2c1 | inactive | – |
| NNCCc1ccccc1 | inactive | – |
| NC(Cc1ccc(Cl)cc1)C(=O)O (stereo not given) | – | 2.8% [at 0.349 µM] (inactive) |
| Nc1ccc2cc3ccccc3cc2c1 | – | -3.28% (inactive) |
| CC(=O)CC(C)=O | – | 2.11% (inactive) |
| C=CC(=O)OCCCCCCOC(=O)C=C | inactive | – |
| CC(C)(C)c1cc(C(C)(C)C)c(O)c(C(C)(C)C)c1 | inactive | – |
| CCCCCCCCCCCC[N+](C)(C)C | 54.5 µM (active) | – |
| CCCCCCCCCCCCCCCCCl | – | -1.56% [at 19 µM] (inactive) |
| O=C(O)CCc1ccccc1 | – | 0.313% (inactive) |
| CC(=O)N[C@@H](CS)C(=O)O | inactive | – |
| NCCCCCC(=O)O | – | 1.73% [at 42.5 µM] (inactive) |
| CCCCCCC(O)CCCCCCCCCCC(=O)O (stereo not given) | – | 8.05% (inactive) |
| O=Nc1ccc(Nc2ccccc2)cc1 | – | -10.1% (inactive) |
